Lassa entry inh: inhibitors of Lassa virus binding or cell entry | Lassa virus pseudotype entry inhibition, cell reporter | Potency, µM (series often up to 37.9 µM), most hits filed as inhibitors | hit rate 1.2% among 300,000; calls by dose curve; tested in HEK293 cells; note: nearly all actives have a fitted effect of over 50% in size
Marburg entry inh: inhibitors of Marburg virus binding or cell entry. Marburg virus pseudotyped entry inhibition, cell reporter. Potency, µM (top dose mostly 37.8 µM), hits mostly inhibitors. hit rate 1.8% among 300,000; calls by dose curve; tested in HEK293 cells
Shiga toxin inh: inhibitors of Shiga toxin in Vero cells; Vero cells, Shiga toxin protein synthesis inhibition reporter; inhibition, % at 38.7 µM; hit rate 9.2% among 290,000; in the data active = inhibition mostly above about 28%, no sharp cut-off; inactive = mostly below about 43%
CHX counter: counter-screen for Shiga toxin inhibitors: cycloheximide protein synthesis inhibition; cell reporter, cycloheximide protein synthesis inhibition counterscreen; hit rate 12% among 300,000; AID 2314; max response, %; in the data active = max response mostly above about 13%, no sharp cut-off; inactive = mostly below about 14%; note: read at 38.3 µM for the half of the compounds with a filed dose
AMA1-RON2 inh: AMA1-RON2 (P. falciparum) interaction inhibition | AlphaScreen AMA1-biotinylated RON2 peptide binding | Potency, µM (highest dose often 58.2 µM), most hits filed as inhibitors | hit rate 0.2% among 360,000; active = well fitted inhibition curve with a large enough effect; inconclusive = small, poorly fitted or top-dose-only effect; inactive = no such curve, though single readings can be large or run the other way; note: nearly all actives have a fitted effect of over 45% in size
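AMA1 (3D7) with his tag at 25 nM final met compounds first, then biotinylated RON2 peptide at 25 nM; detection used donor plus acceptor beads, 10 µg/mL apiece, read by AlphaScreen after 30 min at room temperature.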
Large screens that a line does not name were inactive. This excerpt belongs to a sample that is enriched for hits.

CCCC#Cc1ccc2c(c1)O[C@H](CN(C)S(=O)(=O)c1cccc(OC)c1)[C@H](C)CN([C@H](C)CO)S2(=O)=O	none (no result: Lassa entry inh, Marburg entry inh, Shiga toxin inh, CHX counter)
CCOC(=O)CC(=O)CSc1nc2c(cc1C#N)CCCCC2	Marburg entry inh inconclusive, Shiga toxin inh 84, CHX counter 46
COc1ccc(-n2c(C)cc(C3=NNC(=NC4CC4)SC3)c2C)cc1	Lassa entry inh inconclusive, Marburg entry inh inconclusive, Shiga toxin inh 85, CHX counter 40
Cn1nnnc1N=N/C(=N/Nc1ccccc1)c1ccccc1	Lassa entry inh inconclusive, Marburg entry inh 1µM, CHX counter 17, AMA1-RON2 inh inconclusive
CC(C)c1nnc(NC(=O)c2nc(S(=O)(=O)Cc3ccccc3)ncc2Cl)s1	Lassa entry inh inconclusive, Marburg entry inh inconclusive, Shiga toxin inh 74.9, CHX counter 67.1
Cc1cc(C=C2C(=O)c3ccccc3C2=O)c(C)n1-c1ccc(Cl)cc1	CHX counter 14
CCOC(=O)N1CCC(NC(=O)c2cnn(-c3ccc(OC)cc3)c2C2CCN(C(=O)OC(C)(C)C)CC2)CC1	none (no result: Marburg entry inh, Shiga toxin inh, CHX counter, AMA1-RON2 inh)
CC(=O)c1ccccc1NC(=O)CCNC(=O)c1ccco1	CHX counter 18
N/C(=N\OC(=O)N1CCOCC1)c1ccccc1	Lassa entry inh 12µM, Marburg entry inh inconclusive, CHX counter 23
Cc1ccc(CNC(=O)C2COc3ccccc3O2)cc1 (stereo unspecified)	CHX counter 26 (no result: Lassa entry inh, Marburg entry inh)
Cn1cc([N+](=O)[O-])c(C(=O)Nc2ccn(Cc3c(F)c(F)cc(F)c3F)n2)n1	none
COc1cccc(-c2noc(N)c2C#N)c1	CHX counter 17
CCc1ccc(S(=O)(=O)N2CCCC(N3CCN(c4ccc(OC)cc4)CC3)C2)cc1 (stereo unspecified)	Lassa entry inh inconclusive, AMA1-RON2 inh inconclusive
Oc1ccc(Br)cc1C1C=C(c2ccc3c(c2)OCO3)NC(c2cccc(F)c2)N1 (stereo unspecified)	CHX counter 34 (no result: Lassa entry inh, Marburg entry inh, AMA1-RON2 inh)
CCOC(=O)c1ccc(N2C=C(C(=O)OC)C(c3cccc(O)c3)C(C(=O)OC)=C2)cc1	none (no result: Lassa entry inh, Marburg entry inh)
N/C(=N\OC(=O)c1ccc2ccccc2c1)c1ccc(Br)cc1	Marburg entry inh inconclusive
COc1cccc(NC(=O)Nc2ccc(C(C)(C)C)cc2)c1	Lassa entry inh inconclusive, Marburg entry inh inconclusive, Shiga toxin inh 51, CHX counter 25
CC(C)c1ccc(NC2CCCN(C(=O)c3ccoc3)C2)cc1 (stereo unspecified)	Shiga toxin inh 32 (no result: Lassa entry inh, Marburg entry inh)
CNC(=O)C[C@H]1C(=O)N(c2ccc(Br)cc2)C[C@@H]1C	none (no result: Lassa entry inh, Marburg entry inh, Shiga toxin inh, CHX counter)
O=C(Cn1nc(-c2ccccc2)nc(Cc2ccccc2)c1=O)Nc1ccccc1	none (no result: Marburg entry inh, Shiga toxin inh, CHX counter, AMA1-RON2 inh)
C=C(C(C)=O)C(O)C=Cc1ccco1 (stereo unspecified)	none (no result: Lassa entry inh, Shiga toxin inh, CHX counter, AMA1-RON2 inh)
O=C(Oc1ccccc1)c1cccc(COC(=O)c2cnccn2)c1	Shiga toxin inh active, CHX counter 36.1
CCn1ccc(C(=O)Oc2ccc(C(C)C)cc2)n1	Shiga toxin inh 71, CHX counter 36
CC1CCCN(CC(O)COC(c2ccccc2)c2ccccc2)C1 (stereo unspecified)	Lassa entry inh inconclusive, Marburg entry inh 4µM
Cc1ccc(NC(=O)c2ccc3[nH]c(=O)c(=O)[nH]c3c2)nc1	none (no result: Lassa entry inh, Marburg entry inh)
COC(=O)c1ccc(NC(=O)c2ccccc2)o1	Marburg entry inh inconclusive, Shiga toxin inh 80.6, CHX counter 38.3
S=C(NCc1cccnc1)Nc1ccc(Cl)c(Cl)c1	none
CC(C)(C)OC(=O)N1CCc2nc(N3CCN(c4ncccn4)CC3)ncc2C1	Lassa entry inh inconclusive (no result: Shiga toxin inh, CHX counter, AMA1-RON2 inh)
O=C(Nc1ccccc1)Nc1ccc2nnsc2c1	Shiga toxin inh 61, CHX counter 36
CC(C)n1cc(C(=O)N2CCCC(N3CCN(c4ccc(F)cc4)CC3)C2)cn1 (stereo unspecified)	none
Cc1cccc(C(=O)n2c(=S)nc3ccccn32)c1	Lassa entry inh inconclusive, Shiga toxin inh 83, CHX counter 29
Fc1ccc(/C=N/N2CCN(Cc3ccccc3)CC2)cc1	Marburg entry inh inconclusive, Shiga toxin inh 62, CHX counter 20, AMA1-RON2 inh inconclusive
CCOC(=O)c1ccc(N/C=C\C(=O)c2cccc(OC)c2)cc1	Marburg entry inh inconclusive, Shiga toxin inh 95, CHX counter 48
CC(C)[C@H](NC(=O)N1CCn2c1nc1ccccc12)C(=O)N1CCCCC1	none (no result: Lassa entry inh, Marburg entry inh)
O=C(COC(=O)Cn1cnc2ccccc21)Nc1ccc(Br)cc1	none (no result: Lassa entry inh, Marburg entry inh, Shiga toxin inh, CHX counter)
CCOc1ccc(CCNC(=O)Cc2ccc(NC(=O)C3=C(C)OCCS3)cc2)cc1	Shiga toxin inh 47 (no result: Lassa entry inh, Marburg entry inh)
COc1cccc(NC(=S)N2CCC(c3ccc(C)cc3)C2)c1 (stereo unspecified)	Lassa entry inh inconclusive, Marburg entry inh inconclusive, Shiga toxin inh 82, CHX counter 30
O=C(Nc1ccccc1)Nc1cccn(Cc2c(F)cccc2Cl)c1=O	Lassa entry inh inconclusive, Marburg entry inh inconclusive, Shiga toxin inh 95.0, CHX counter 60.2
CC(=O)OC[C@H]1O[C@@H](ON=CC[C@@H]2C=C[C@@H](OC(C)=O)[C@@H](COC(C)=O)O2)[C@@H](OC(C)=O)[C@@H](OC(C)=O)[C@@H]1OC(C)=O	none (no result: Lassa entry inh, Shiga toxin inh, CHX counter, AMA1-RON2 inh)
N#C/C(=C\c1ccc(N2CCOCC2)o1)c1ccccc1	Lassa entry inh inconclusive, Marburg entry inh inconclusive, CHX counter 33.6
CCOC(=O)/C=C(\C)N1N=C(c2ccccc2)CC1c1ccccc1 (stereo unspecified)	Marburg entry inh inconclusive, Shiga toxin inh 100, CHX counter 42
O=C(Nc1ccc(NC(=O)c2cccs2)cn1)c1ccccc1	Shiga toxin inh 87, CHX counter 60 (no result: Lassa entry inh, Marburg entry inh)
CCc1cccc(NC(=O)c2ccc(NC(=O)N3CCSc4ncccc43)cc2)c1	none (no result: Marburg entry inh, Shiga toxin inh, CHX counter, AMA1-RON2 inh)
CCc1cc2c(=O)c(-c3ccc4c(c3)OCCO4)coc2cc1OC(=O)c1ccco1	Lassa entry inh inconclusive, Marburg entry inh inconclusive, Shiga toxin inh 93, CHX counter 38
O=C(/C=C/c1ccccc1O)c1ccc(Cl)cc1	Shiga toxin inh 58, CHX counter 41 (no result: Lassa entry inh, Marburg entry inh)
O=C(NN(c1ccccc1)c1ccccc1)c1ccc([N+](=O)[O-])o1	Marburg entry inh inconclusive
COc1ccc(-c2ccc(OC)cc2)cc1	CHX counter 34.3
CN(C(=O)c1ccccc1-c1ccccc1C(=O)O)c1ccccc1	none
Fc1cccc(Cl)c1CN1CCN(c2nc3ccccc3s2)CC1	Lassa entry inh inconclusive, Marburg entry inh inconclusive, Shiga toxin inh 159, CHX counter 53
COc1cc(/C=N/NC(=O)CC2(C)OCCCO2)ccc1OCc1ccc(Cl)cc1Cl	Lassa entry inh inconclusive, Marburg entry inh inconclusive
Cc1ccc2c(c1)C1CC(C)(O2)N(c2cccc(C(=O)N3CCN(c4ccccn4)CC3)c2)C(=O)N1 (stereo unspecified)	Lassa entry inh inconclusive
CC(=O)N1CCCC1(C(=O)O)c1ccccc1 (stereo unspecified)	none
CC1Cn2cc(C(=O)Nc3ccccc3C(F)(F)F)c(=O)c3c(Cl)ccc(c32)O1 (stereo unspecified)	none (no result: Marburg entry inh, Shiga toxin inh, CHX counter, AMA1-RON2 inh)
CN(C)c1ccc(/C=C/C=C2/SC(=S)N(c3ccccc3)C2=O)cc1	Shiga toxin inh 88.2, CHX counter 33.1, AMA1-RON2 inh 2.51µM
CCc1ccc(S(=O)(=O)c2cn(C)c3cc(N4CCC(C)CC4)c(F)cc3c2=O)cc1	none (no result: Marburg entry inh, Shiga toxin inh, CHX counter, AMA1-RON2 inh)
COc1ccc(N2C(=O)NC(NS(=O)(=O)c3ccc(NC(C)=O)cc3)(C(F)(F)F)C2=O)cc1 (stereo unspecified)	none
COc1cccc(NC(=O)COC(=O)c2ccccc2SCC(=O)N2CCCC2)c1	none (no result: Shiga toxin inh, CHX counter)
COc1ccc(-c2nncnn2)cc1	none
Cc1ccc(CC(=O)c2ccc(Cl)cc2)cc1	Marburg entry inh inconclusive, Shiga toxin inh 67.5, CHX counter 47.2
Clc1ccc(-c2nc3cc(CN4CCCCC4)ccc3o2)cc1	Marburg entry inh inconclusive, Shiga toxin inh 54.0, CHX counter 35.6
